# About 2,200 (0.71%) of roughly 310,000 compounds showed an effect of 50% or more. Effects have a minus sign here. The full list was thinned out, with strong results kept by preference.
# Biological target: human ether-à-go-go-related gene (hERG) potassium channel (human, UniProt Q12809)
# Assay: primary screen, population patch clamp on CHO cells stably expressing hERG; higher = less effect of the substance
# Procedure: Briefly, Chinese hamster ovary (CHO) cells stably expressing the hERG channel were dislodged from tissue culture flasks and dispensed into PPC plates. […] During the recording, background leak currents were estimated by a 100 ms step to -80 mV from an initial holding potential of -70 mV and subtracted from the subsequent current measurement. The campaign was conducted in two phases using slight differences in recording protocol. In the first phase, the initial voltage pulse used a 100 ms step to -30 mV from a holding potential of -70 mV, a 2 s conditioning step to +25 mV, and a 2 s test step to -30 mV. During the second phase of the screen, the potential during the conditioning step was raised to +45 mV. In both phases of the campaign, a secondary voltage pulse was applied using the same parameters as the second phase initial pulse. The initial and secondary pulses were applied in the absence of compound, and upon application of 1 μM and 10 μM test concentrations. Small molecule effects on hERG current density were quantified by […].
# human ether-à-go-go-related gene (hERG) potassium channel, sequence (Q12809 whole entry, looked up): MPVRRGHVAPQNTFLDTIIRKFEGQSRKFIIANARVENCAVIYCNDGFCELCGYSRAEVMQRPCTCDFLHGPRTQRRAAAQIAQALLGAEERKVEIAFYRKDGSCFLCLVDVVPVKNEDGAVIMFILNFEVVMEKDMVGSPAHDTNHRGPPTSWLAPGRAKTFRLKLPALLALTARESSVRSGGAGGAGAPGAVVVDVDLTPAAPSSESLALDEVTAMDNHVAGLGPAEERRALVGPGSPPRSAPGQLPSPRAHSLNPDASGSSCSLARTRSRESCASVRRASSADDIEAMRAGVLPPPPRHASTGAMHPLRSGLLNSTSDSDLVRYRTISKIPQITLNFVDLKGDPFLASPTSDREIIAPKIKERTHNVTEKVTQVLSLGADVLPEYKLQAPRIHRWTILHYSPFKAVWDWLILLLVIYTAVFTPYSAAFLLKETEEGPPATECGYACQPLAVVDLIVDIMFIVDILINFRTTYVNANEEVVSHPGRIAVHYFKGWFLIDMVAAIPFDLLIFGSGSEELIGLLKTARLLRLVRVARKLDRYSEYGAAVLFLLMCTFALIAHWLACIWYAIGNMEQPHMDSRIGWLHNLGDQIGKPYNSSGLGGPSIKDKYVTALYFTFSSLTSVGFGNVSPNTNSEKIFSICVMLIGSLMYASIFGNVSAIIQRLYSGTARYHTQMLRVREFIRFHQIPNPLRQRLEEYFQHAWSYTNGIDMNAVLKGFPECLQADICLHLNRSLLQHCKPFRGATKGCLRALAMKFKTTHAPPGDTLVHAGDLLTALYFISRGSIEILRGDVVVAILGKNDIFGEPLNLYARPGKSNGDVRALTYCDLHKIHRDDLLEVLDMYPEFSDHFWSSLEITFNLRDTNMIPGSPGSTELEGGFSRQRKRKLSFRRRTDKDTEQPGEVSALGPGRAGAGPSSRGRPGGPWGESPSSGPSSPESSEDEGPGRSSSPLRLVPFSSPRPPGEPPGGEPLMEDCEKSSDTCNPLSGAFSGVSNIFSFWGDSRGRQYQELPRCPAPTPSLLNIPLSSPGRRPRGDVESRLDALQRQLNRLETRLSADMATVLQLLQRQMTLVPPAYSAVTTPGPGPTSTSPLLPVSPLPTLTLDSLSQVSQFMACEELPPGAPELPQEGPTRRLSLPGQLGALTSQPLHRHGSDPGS
row,Structure (SMILES),"hERG current change (%, negative = inhibition) at 1uM"
1,Cc1sc2nc(NCCO)[nH]c(=O)c2c1C,14.6%
2,CC(=O)c1ccc(N2CCN(C(=O)C3CCCN3S(=O)(=O)c3cccc4nsnc34)CC2)cc1 (centres unmarked),14.6%
3,CCC1C(=O)CC(c2ccc([N+](=O)[O-])cc2)NC1c1ccc([N+](=O)[O-])cc1 (centres unmarked),-69.7%
4,Cc1nonc1NC(=O)CSc1nnc(-c2ccoc2C)n1C,9.71%
5,CC(=O)c1ccccc1OCC(O)CN1CCN(CCN2C(=O)c3cccc4cccc(c34)C2=O)CC1 (centres unmarked),-73.5%
6,CCOC(=O)C1(CCOc2ccccc2)CCN(Cc2ccc(F)c(OC)c2)CC1,5.6%
7,O=C(NCCCN1CCN(CCCNC(=O)c2cccc(Cl)c2)CC1)c1cccc(Cl)c1,-74.5%
8,O=c1[nH]c2ccccc2n1C1CCCCC1,7.5%
9,COc1ccc(Nc2nc(N3CCCC3)nc3ccccc23)c(OC)c1,-7.36%
10,COc1cccc(CC2(CO)CCCN(Cc3c(C)cc(C)cc3-n3cccn3)C2)c1 (centres unmarked),-93.1%
11,Cc1ccc(N(CC(O)CN2CCCCC2)S(=O)(=O)c2ccccc2)cc1 (centres unmarked),-68.7%
12,COc1ccc(-n2c(-c3ccc(Br)cc3)c[n+]3c2SC(C)C3)cc1.[Br-] (centres unmarked),-26%
13,COc1cccc(CN2C(=O)[C@H]3Cc4c([nH]c5ccccc45)C(C)(C)N3C2=O)c1,15.2%
14,Cc1cc(Cl)ccc1N(CC(=O)NCc1ccc2c(c1)OCO2)S(C)(=O)=O,3.99%
15,CCOC(=O)C1(Cc2ccccc2)CCCN(CCCn2cccn2)C1 (centres unmarked),3.88%
16,CN(C)CCCNC(=O)/C(=C\C=C\c1ccccc1)NC(=O)c1ccc([N+](=O)[O-])cc1,-42%
17,CC(C)n1c(/C=C/[C@H](O)C[C@H](O)CC(=O)[O-])c(-c2ccc(F)cc2)c2ccccc21.[Na+],11.8%
18,CN(C)CCN(C(=O)C1=COCCO1)c1nc2ccc(Cl)cc2s1.Cl,-62.4%
19,O=C(Cc1ccc([N+](=O)[O-])cc1)NCc1ccccn1,12.5%
20,CC1CCCN(CC(O)COC(c2ccccc2)c2ccccc2)C1 (centres unmarked),-15%
21,Cc1ccc(CCN2CC(C(=O)NCCCN3CCOCC3)CC2=O)cc1 (centres unmarked),16.5%
22,Nc1c(Cl)cc(C(=O)c2c3ccc([N+](=O)[O-])cc3[n+]([O-])n2CCC[NH3+])cc1Cl.O=C([O-])C(F)(F)F,1.56%
23,CCOC(=O)C1(CCOc2ccccc2)CCN(Cc2cc(OC)c3c(c2)OCO3)CC1,-7.24%

row,Structure (SMILES),"hERG current change (%, negative = inhibition) at 1uM"
1,O=C(c1ccc2c(c1)OCO2)C1CCCN(Cc2ccc(F)c(F)c2)C1 (centres unmarked),5.03%
2,Cc1ccc(S(=O)(=O)CC(O)COc2ccc(F)cc2Cl)c(C)c1 (centres unmarked),7.06%
3,CCOC(=O)c1[nH]c2ccc(Br)cc2c1NC(=O)CCN1CCC(C)CC1,-36.9%
4,O=C(c1sc2ccccc2c1Cl)N1CCN(c2ncccn2)CC1,6.43%
5,Cn1c(SCC(=O)NCc2ccco2)nnc1-c1cccs1,8.99%
6,COc1ccccc1S(=O)(=O)Cc1ccc(C(=O)NCCCN2CCN(c3ccc(F)cc3)CC2)o1,-68.3%
7,Cc1ccc2c(c1)N(C(=O)CCC(=O)NCCCN1CCN(C)CC1)CCO2,7.21%
8,O=C(NCc1cccs1)c1cc(S(=O)(=O)N2CCOCC2)c(Cl)cc1Cl,-78.4%
9,O=c1c2c(nc3n1CCS3)c1cc(F)ccc1n2Cc1cc(=O)n2cc(Cl)ccc2n1,10.3%
10,CSc1nc2nc3c(c(=O)n2[nH]1)CCC3,1.88%
11,CCOC(=O)C1CCCN(Cc2nc(N)nc(Nc3ccc(Cl)cc3)n2)C1 (centres unmarked),-71.6%
12,O=[N+]([O-])c1ccc(S(=O)(=O)N(CC(O)CN2CCCCC2)c2ccccc2)cc1 (centres unmarked),-80.4%
13,CCN(CC)S(=O)(=O)c1ccc(C(=O)Nc2c3c(nn2C(C)(C)C)CS(=O)(=O)C3)cc1,5.04%
14,CCOC(=O)C1CCN(c2c(NCCCN3CCN(Cc4ccccc4)CC3)c(=O)c2=O)CC1,14.3%
15,O=C1NC(=O)C(CCc2ccncc2)(CCc2ccncc2)C(=O)N1Cc1ccc(F)cc1,-78.2%
16,Cc1cc(C)c2c(CN3CCN(C/C=C/c4ccccc4)CC3)cc(=O)oc2c1,-41.5%
17,COCCOc1ccc(C(F)(F)F)cc1NC(=O)c1ccccc1,-2.95%
18,CN(C)c1cc(NC(=O)CNC(C)(C)CC(C)(C)C)c2ccccc2n1.O=C(O)C(=O)O,-7.36%
19,COc1ccc(N2CCN(C(=O)CSc3ccc([N+](=O)[O-])cc3)CC2)cc1,-85.1%
20,CCN(C(=S)Nc1ccc(OC(F)F)cc1)C1CCCCC1,-1.82%
21,O=C(Nc1ccnn1C1CCN(Cc2cccnc2)CC1)c1ccccc1Cl,-11.5%
22,CCCCNCC(=O)Nc1ccc(NC(=O)CNCCCC)cc1,16.2%
23,Cc1ccc(C23CC4CC(CC(C(=O)OCC(=O)NC5CCS(=O)(=O)C5)(C4)C2)C3)cc1 (centres unmarked),1.74%

row,Structure (SMILES),"hERG current change (%, negative = inhibition) at 1uM"
1,COc1ccc(CCn2c(SCCN3CCCCC3)nc3ccccc3c2=O)cc1OC,-8.22%
2,CCOC(=O)N1CCC(N2C(=O)c3ccccc3C2Nc2ccccc2)CC1 (centres unmarked),6.14%
3,CC(C)C(=O)N1CCN(c2ccccc2NC(=O)c2ccc([N+](=O)[O-])o2)CC1,-23.5%
4,O/N=C(\COc1ccccc1O)c1ccccc1,-0.796%
5,CC(=O)c1ccc(N2CCN(S(=O)(=O)c3csc(C(N)=O)c3)CC2)cc1,-14.2%
6,CC(=O)Nc1ccc2c(c1)N(C(=O)CN(C)C)c1ccccc1CC2,9.16%
7,COc1cccc(CNC(=O)CCC2CCCN(Cc3cc(Cl)ccc3O)C2)c1 (centres unmarked),-20%
8,CC(C)C(C)NC(=O)CSc1nnc(-c2c[nH]c3ccccc23)o1 (centres unmarked),4.32%
9,Cc1c(NC(=O)c2cc(-n3cnnc3)ccc2Cl)cccc1-c1nc2ccccc2s1,-9.7%
10,COc1ccccc1CNC(=O)C1CCN(S(=O)(=O)c2ccc3c(c2)OCCCO3)CC1,-1.02%
11,CCCCC(=O)N1CCCC(c2nc3c(nnn3Cc3cc(C)ccc3C)c(=O)[nH]2)C1 (centres unmarked),3.86%
12,Cc1nn(-c2ccccc2)c(Cl)c1/C=N/O,4.67%
13,CC(=O)N(c1ccccc1C)S(=O)(=O)c1ccc(Cl)cc1,10%
14,CCCCn1c(=N)n(CC(O)COc2ccc(C)cc2)c2ccccc21.Cl (centres unmarked),-77%
15,CCC(=O)c1ccccc1OCCCN1CCC(Cc2ccccc2)CC1.O=C(O)C(=O)O,-87%
16,O=C1CC2(CCN(C(=O)COc3ccc(F)cc3)CC2)Oc2ccccc21,-17%
17,CCN(CC)S(=O)(=O)c1ccc(C(=O)NCc2ccc3[nH]c4c(c3c2)CCCC4)cc1,16.4%
18,COc1ccccc1NC(=O)c1ccc(COc2ccccc2Br)o1,13.8%
19,O=C(/C=C/c1ccc([N+](=O)[O-])cc1)N1CCN(Cc2ccccc2)CC1,-63.8%
20,CCOc1ccc(NC(=O)CN2CCN(CC(=O)Nc3cccc(F)c3)CC2)cc1,-97.2%
21,Cc1cccc(-c2nc(CN3CCCC(C(=O)NC4CCCC4)C3)c(C)o2)c1 (centres unmarked),-26.4%
22,CC(O)C[NH+]=c1cc(-c2ccccc2)oc2ccc(Cl)cc12.F[B-](F)(F)F (centres unmarked),-57%
23,c1csc(Cn2nnnc2CN2CCN(c3nc4ccccc4s3)CC2)c1,-7.1%

row,Structure (SMILES),"hERG current change (%, negative = inhibition) at 1uM"
1,Nc1c(C(=O)c2ccccc2)sc2snc(SCC(=O)c3ccccc3)c12,14.8%
2,COC(=O)CSc1nnc(-c2ccoc2C)n1-c1ccc(OC)cc1,8.81%
3,O=C1C=C(NCC2CCCO2)C2(CCCCC2)O1 (centres unmarked),15.6%
4,CCOc1cc(N2CCOCC2)c(OCC)cc1NC(=O)c1ccc(C)s1,-1.15%
5,O=c1c2cc(NC(=S)NCCCN3CCC(Cc4ccccc4)CC3)ccc2nc2n1CCCCC2,-57.1%
6,CCCCNC(=O)CCc1nc2cccnc2n1Cc1ccccc1,-34.7%
7,O=C(Nc1cccc(F)c1)N1CCN(C/C=C/c2ccccc2)CC1,-19.1%
8,CCCn1c(N)c(C(=O)CN(C)CC(=O)Nc2cccc(F)c2)c(=O)[nH]c1=O,-73.1%
9,CC12CCC(=O)N1C(C(=O)OCC(=O)Nc1cc(S(=O)(=O)N3CCCCC3)ccc1Cl)CS2 (centres unmarked),11.1%
10,CCn1c(Cn2nnc(-c3ccccc3)n2)nnc1SCC(=O)Nc1ccc(C(C)=O)cc1,5.63%
11,Cc1ccccc1NC(=S)N1CCCN(Cc2ccc(F)cc2)C1,8.61%
12,COc1ccc(C(=O)NC(=S)N2CCCCC2)cc1[N+](=O)[O-],5.8%
13,COc1ccc(-n2cc(CNC3CCC(O)CC3)c(-c3cccc(F)c3)n2)cc1 (centres unmarked),4.86%
14,COc1ccc(C2=NOC(C(=O)NCc3cccs3)C2)cc1 (centres unmarked),21.3%
15,Cc1ccc(C(=O)NCCCN2CCN(CCCNC(=O)c3ccc(C)cc3)CC2)cc1,-36.5%
16,CS(=O)(=O)Nc1ccc(C2=NN(S(=O)(=O)c3ccc(F)cc3)C(c3ccco3)C2)cc1 (centres unmarked),-15.6%
17,COCCOc1cnn(-c2cc(Oc3ccc(C)cc3)ncn2)c(=O)c1Cl,7.88%
18,CCOc1cc(CN2CCC(CO)(Cc3cccc(C(F)(F)F)c3)CC2)ccc1OC,-78%
19,CCn1c(=N)n(CCOc2ccc(OC)cc2)c2ccccc21,-25.5%
20,Cc1csc(N2CCCC2c2nc3cc(Cl)c(N4CCCCC4)cc3n2CCOCCO)n1 (centres unmarked),-2.57%
21,OCC1(CCc2ccccc2)CCCN(C/C=C/c2ccccc2)C1 (centres unmarked),-53.6%
22,COc1cc(C(=O)Nc2ccc3nc4n(c(=O)c3c2)CCCCC4)cc(OC)c1OC,-1.94%
23,Cc1ccccc1C(=O)NC1CCN(C(=O)N2CCOCC2)CC1,12.6%

# Reference: PMC4336329 (PLoS ONE, 2015)
